# Data from PubChem BioAssay (NCI).
# The panel holds about 79,000 compounds, 15% with a hit somewhere; the sample as a whole holds those more often. A number with no mark means an inactive call. Active and inactive are the calls of the source. Rule as the data show it: active = growth inhibition above about 70%; inactive = the rest.
# Tests used:
# [1] = NCI Yeast Anticancer Drug Screen. Data for the rad52 strain (AID 147);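 also: 0% = growth of vehicle-treated control cultures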; settings: S. cerevisiae rad52 mutant growth inhibition, hits give high values
# How it was run: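 The repair-mutant yeast strain was incubated with compounds, then growth was read and inhibition derived relative to vehicle.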
# [2] = NCI Yeast Anticancer Drug Screen. Data for the wt1 strain (AID 149);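 also: 0% = growth of vehicle-treated wt1 cultures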; settings: S. cerevisiae wt1 strain (SPY 50644) growth inhibition, hits give high values
# How it was run: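 Growth inhibition read against vehicle controls after compound exposure of the wt1 yeast strain.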
# [3] = NCI Yeast Anticancer Drug Screen. Data for the rad50EPP+ strain (AID 151);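 also: 0% = growth of vehicle-treated control cultures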; settings: S. cerevisiae rad50 mutant strain, hits give high values
# How it was run: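 Vehicle-normalised growth inhibition; rad50EPP+ yeast strain, altered in DNA damage repair, compound-treated.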
# [4] = NCI Yeast Anticancer Drug Screen. Data for the mgt1 strain (AID 153); settings: S. cerevisiae mgt1 mutant growth inhibition, hits give high values
# How it was run: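 Vehicle-normalized growth inhibition is determined in mgt1 yeast, a strain selected for a defined alteration in DNA repair or cell cycle control.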
# [5] = NCI Yeast Anticancer Drug Screen. Data for the rad50 strain (AID 155);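 also: 0% = growth of vehicle-only cultures of the same strain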; settings: S. cerevisiae rad50 strain growth inhibition, hits give high values
# How it was run: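 Readout: growth inhibition relative to vehicle-treated cultures. Compound exposure was carried out in a genetically defined yeast strain deficient in DNA damage repair.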
# [6] = NCI Yeast Anticancer Drug Screen. Data for the mec2-1 strain (AID 157); settings: S. cerevisiae mec2-1 strain, hits give high values
# How it was run: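 Mutant yeast (mec2-1) grown with compound; growth inhibition relative to vehicle control reported.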
# [7] = NCI Yeast Anticancer Drug Screen. Data for the rad14 strain (AID 159);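 also: 0% = growth of vehicle-treated control cultures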; settings: S. cerevisiae rad14 strain growth inhibition, hits give high values
# How it was run: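 Growth inhibition vs vehicle controls; genetically altered yeast strain (DNA damage repair defect) treated with test compounds.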
# [8] = NCI Yeast Anticancer Drug Screen. Data for the sgs1 mgt1 strain (AID 161);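 also: 0% = growth of cultures given vehicle only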; settings: S. cerevisiae sgs1 mgt1 strain, hits give high values
# How it was run: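 Yeast cells carrying a defined DNA-repair defect were exposed to test compounds. Growth inhibition was measured relative to vehicle-treated controls.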
# [9] = NCI Yeast Anticancer Drug Screen. Data for the CLN2oe strain (AID 163);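 also: 0% = growth of vehicle-only control cultures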; settings: S. cerevisiae CLN2oe strain, hits give high values
# How it was run: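 Compounds are applied to yeast harbouring a defined cell-cycle control change; reduced growth compared with vehicle-treated controls gives the value.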
# [10] = NCI Yeast Anticancer Drug Screen. Data for the cln2 rad14 strain (AID 165);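 also: 0% = growth equal to vehicle treated cultures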; settings: S. cerevisiae cln2 rad14 strain, hits give high values
# How it was run: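 Readout is yeast growth inhibition versus vehicle-treated controls, using a strain with cln2 and rad14 alterations exposed to compound.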
# [11] = NCI Yeast Anticancer Drug Screen. Data for the bub3 strain (AID 167); settings: S. cerevisiae bub3 mutant strain, hits give high values
# How it was run: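 Readout: yeast growth inhibition, expressed relative to vehicle-only wells. The test organism is a mutant strain from a panel with lesions in DNA repair or checkpoint genes.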
# [12] = NCI Yeast Anticancer Drug Screen. Data for the wt2 strain (AID 169);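 also: 0% = growth of vehicle-treated yeast cultures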; settings: S. cerevisiae wt2 strain growth inhibition, hits give high values
# How it was run: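 Against vehicle-treated controls, the growth of yeast exposed to each compound was compared, and the inhibition was recorded.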
# [13] = NCI Yeast Anticancer Drug Screen. Data for the mlh1 strain (AID 171);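 also: 0% = growth of vehicle-treated control cultures of the same strain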; settings: S. cerevisiae mlh1 strain growth inhibition, hits give high values
# How it was run: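 Measured: yeast growth. Reference: vehicle-treated controls. Organism: strain with a defined alteration affecting DNA damage repair or cell cycle control, treated with compound.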
# [14] = NCI Yeast Anticancer Drug Screen. Data for the mlh1 rad18 strain (AID 175); settings: S. cerevisiae mlh1 rad18 strain growth inhibition, hits give high values
# How it was run: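 Genetically defined yeast (DNA repair-deficient) exposed to compounds; growth inhibition determined relative to vehicle.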
# [15] = NCI Yeast Anticancer Drug Screen. Data for the rad18 strain (AID 177); settings: S. cerevisiae rad18 mutant growth inhibition, hits give high values
# How it was run: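 Vehicle-treated cultures served as the baseline for scoring compound-induced growth inhibition in DNA-repair-mutant yeast.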
# [16] = at 5.0 µM (retest, dose inferred, filed as 0.5)
# [17] = at 50.0 µM (retest, dose inferred, filed as 5.0)
smiles,measurement,setting,value
CC[n+]1oc(C(=O)c2ccc(Cl)cc2)c(-c2ccccc2)c1-c1ccccc1.[Cl][Fe]([Cl])([Cl])[Cl],growth inhibition,[1]; at 1.2 µM,4%
same,growth inhibition,[1]; at 3.7 µM,15%
same,growth inhibition,[1]; at 11.0 µM,32%
same,growth inhibition,[1]; at 33.0 µM,57%
same,growth inhibition,[1]; at 100.0 µM,75% (active)
same,growth inhibition,[2]; at 1.2 µM,1%
same,growth inhibition,[2]; at 3.7 µM,-1%
same,growth inhibition,[2]; at 11.0 µM,4%
same,growth inhibition,[2]; at 33.0 µM,20%
same,growth inhibition,[2]; at 100.0 µM,54%
same,growth inhibition,[3]; at 1.2 µM,16%
same,growth inhibition,[3]; at 3.7 µM,37%
same,growth inhibition,[3]; at 11.0 µM,75% (active)
same,growth inhibition,[3]; at 33.0 µM,93% (active)
same,growth inhibition,[3]; at 100.0 µM,99% (active)
same,growth inhibition,[4]; at 1.2 µM,-2%
same,growth inhibition,[4]; at 3.7 µM,-3%
same,growth inhibition,[4]; at 11.0 µM,-3%
same,growth inhibition,[4]; at 33.0 µM,-1%
same,growth inhibition,[4]; at 100.0 µM,48%
same,growth inhibition,[5]; at 1.2 µM,5%
same,growth inhibition,[5]; at 3.7 µM,8%
same,growth inhibition,[5]; [16],36%
same,growth inhibition,[5]; at 11.0 µM,41%
same,growth inhibition,[5]; at 33.0 µM,62%
same,growth inhibition,[5]; [17],72% (active)
same,growth inhibition,[5]; at 50.0 µM,82% (active)
same,growth inhibition,[5]; at 100.0 µM,77% (active)
same,growth inhibition,[6]; at 1.2 µM,3%
same,growth inhibition,[6]; at 3.7 µM,1%
same,growth inhibition,[6]; [16],22%
same,growth inhibition,[6]; at 11.0 µM,11%
same,growth inhibition,[6]; at 33.0 µM,26%
same,growth inhibition,[6]; [17],57%
same,growth inhibition,[6]; at 50.0 µM,80% (active)
same,growth inhibition,[6]; at 100.0 µM,69%
same,growth inhibition,[7]; at 1.2 µM,2%
same,growth inhibition,[7]; at 3.7 µM,6%
same,growth inhibition,[7]; at 11.0 µM,12%
same,growth inhibition,[7]; at 33.0 µM,28%
same,growth inhibition,[7]; at 100.0 µM,57%
same,growth inhibition,[8]; [16],34%
same,growth inhibition,[8]; [17],79% (active)
same,growth inhibition,[8]; at 50.0 µM,89.3% (active)
same,growth inhibition,[9]; at 1.2 µM,0%
same,growth inhibition,[9]; at 3.7 µM,2%
same,growth inhibition,[9]; at 11.0 µM,7%
same,growth inhibition,[9]; at 33.0 µM,23%
same,growth inhibition,[9]; at 100.0 µM,56%
same,growth inhibition,[10]; [16],17%
same,growth inhibition,[10]; [17],57%
same,growth inhibition,[10]; at 50.0 µM,68.2%
same,growth inhibition,[11]; at 1.2 µM,-5%
same,growth inhibition,[11]; at 3.7 µM,-1%
same,growth inhibition,[11]; [16],13%
same,growth inhibition,[11]; at 11.0 µM,8%
same,growth inhibition,[11]; at 33.0 µM,25%
same,growth inhibition,[11]; [17],70% (active)
same,growth inhibition,[11]; at 50.0 µM,67.5%
same,growth inhibition,[11]; at 100.0 µM,65%
same,growth inhibition,[12]; at 1.2 µM,0%
same,growth inhibition,[12]; at 3.7 µM,-2%
same,growth inhibition,[12]; at 11.0 µM,-3%
same,growth inhibition,[12]; at 33.0 µM,13%
same,growth inhibition,[12]; at 100.0 µM,59%
same,growth inhibition,[13]; at 1.2 µM,4%
same,growth inhibition,[13]; at 3.7 µM,1%
same,growth inhibition,[13]; at 11.0 µM,9%
same,growth inhibition,[13]; at 33.0 µM,31%
same,growth inhibition,[13]; at 100.0 µM,74% (active)
same,growth inhibition,[14]; [16],27%
same,growth inhibition,[14]; [17],78% (active)
same,growth inhibition,[14]; at 50.0 µM,94.2% (active)
Oc1ccc2ccccc2c1CCc1c(O)ccc2ccccc12,growth inhibition,[1]; at 1.2 µM,3%
same,growth inhibition,[1]; at 3.7 µM,14%
same,growth inhibition,[1]; at 11.0 µM,54%
same,growth inhibition,[1]; at 33.0 µM,94% (active)
same,growth inhibition,[1]; at 100.0 µM,85% (active)
same,growth inhibition,[2]; at 1.2 µM,5%
same,growth inhibition,[2]; at 3.7 µM,17%
same,growth inhibition,[2]; at 11.0 µM,19%
same,growth inhibition,[2]; at 33.0 µM,52%
same,growth inhibition,[2]; at 100.0 µM,88% (active)
same,growth inhibition,[3]; at 1.2 µM,28%
same,growth inhibition,[3]; at 3.7 µM,70% (active)
same,growth inhibition,[3]; at 11.0 µM,85% (active)
same,growth inhibition,[3]; at 33.0 µM,86% (active)
same,growth inhibition,[3]; at 100.0 µM,83% (active)
same,growth inhibition,[4]; at 1.2 µM,2%
same,growth inhibition,[4]; at 3.7 µM,6%
same,growth inhibition,[4]; at 11.0 µM,60%
same,growth inhibition,[4]; at 33.0 µM,95% (active)
same,growth inhibition,[4]; at 100.0 µM,87% (active)
same,growth inhibition,[5]; at 1.2 µM,5%
same,growth inhibition,[5]; at 3.7 µM,13%
same,growth inhibition,[5]; [16],15%
same,growth inhibition,[5]; at 11.0 µM,68%
same,growth inhibition,[5]; at 33.0 µM,93% (active)
same,growth inhibition,[5]; [17],94% (active)
same,growth inhibition,[5]; at 50.0 µM,95.1% (active)
same,growth inhibition,[5]; at 100.0 µM,86% (active)
same,growth inhibition,[6]; at 1.2 µM,7%
same,growth inhibition,[6]; at 3.7 µM,15%
same,growth inhibition,[6]; [16],-6%
same,growth inhibition,[6]; at 11.0 µM,95% (active)
same,growth inhibition,[6]; at 33.0 µM,96% (active)
same,growth inhibition,[6]; [17],95% (active)
same,growth inhibition,[6]; at 50.0 µM,96.5% (active)
same,growth inhibition,[6]; at 100.0 µM,90% (active)
same,growth inhibition,[7]; at 1.2 µM,3%
same,growth inhibition,[7]; at 3.7 µM,8%
same,growth inhibition,[7]; at 11.0 µM,28%
same,growth inhibition,[7]; at 33.0 µM,89% (active)
same,growth inhibition,[7]; at 100.0 µM,85% (active)
same,growth inhibition,[8]; [16],41%
same,growth inhibition,[8]; [17],94% (active)
same,growth inhibition,[8]; at 50.0 µM,95% (active)
same,growth inhibition,[9]; at 1.2 µM,7%
same,growth inhibition,[9]; at 3.7 µM,4%
same,growth inhibition,[9]; at 11.0 µM,97% (active)
same,growth inhibition,[9]; at 33.0 µM,92% (active)
same,growth inhibition,[9]; at 100.0 µM,82% (active)
same,growth inhibition,[10]; [16],6%
same,growth inhibition,[10]; [17],92% (active)
same,growth inhibition,[10]; at 50.0 µM,88.2% (active)
same,growth inhibition,[11]; at 1.2 µM,-1%
same,growth inhibition,[11]; at 3.7 µM,2%
same,growth inhibition,[11]; [16],45%
same,growth inhibition,[11]; at 11.0 µM,98% (active)
same,growth inhibition,[11]; at 33.0 µM,93% (active)
same,growth inhibition,[11]; [17],94% (active)
same,growth inhibition,[11]; at 50.0 µM,94.9% (active)
same,growth inhibition,[11]; at 100.0 µM,86% (active)
same,growth inhibition,[12]; at 1.2 µM,7%
same,growth inhibition,[12]; at 3.7 µM,16%
same,growth inhibition,[12]; at 11.0 µM,38%
same,growth inhibition,[12]; at 33.0 µM,66%
same,growth inhibition,[12]; at 100.0 µM,87% (active)
same,growth inhibition,[13]; at 1.2 µM,5%
same,growth inhibition,[13]; at 3.7 µM,8%
same,growth inhibition,[13]; at 11.0 µM,79% (active)
same,growth inhibition,[13]; at 33.0 µM,94% (active)
same,growth inhibition,[13]; at 100.0 µM,90% (active)
same,growth inhibition,[14]; [16],55%
same,growth inhibition,[14]; [17],92% (active)
same,growth inhibition,[14]; at 50.0 µM,95.2% (active)
same,growth inhibition,[15]; at 1.2 µM,5%
same,growth inhibition,[15]; at 3.7 µM,15%
same,growth inhibition,[15]; at 11.0 µM,46%
same,growth inhibition,[15]; at 33.0 µM,91% (active)
same,growth inhibition,[15]; at 100.0 µM,85% (active)
